The full list was thinned out, with hits kept by preference.
FXIa inh – blocks human coagulation factor XIa activity; P03951; purified human FXIa, fluorogenic AMC substrate cleavage; inhibition, % at 10 µM; actives 0.3% (n = 33,000); AID 687;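 active means inhibition above 40% in the primary screen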;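 further: 0% = enzyme without compound and 100% = blank wells lacking enzyme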
FXIIa single – blocks human coagulation factor XIIa activity; AID 701; inhibition, % at 10 µM; purified human FXIIa, AMC substrate fluorescence, 2 h; actives 0.2% (n = 33,000); P00748; in the data active means inhibition above about 30%;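 further: 0% = enzyme with vehicle only and 100% = no enzyme blank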
Numbers without * were called inactive.

SMILES | FXIa inh | FXIIa single
COc1ccc(CCC(C)NCCc2ccccc2)cc1 (stereo not drawn) | -9 | 10
CNCCCc1ccccc1 | 41* | 3
c1ccc2cc3cc4ccccc4cc3cc2c1 | 5 | -1

Screening data (PubChem BioAssay)
